# In all, about 39,000 sequences were measured (“fluorescence intensity (a.u.)”: median about 4,300, highest 2% from about 39,000 on). What follows is part of a selection rich in the highest values, with near analogues and random picks from the rest.
# Target: T1, OsSMF1 (Oryza sativa, UniProt Q6ZLB0 1-436)
# T1 sequence: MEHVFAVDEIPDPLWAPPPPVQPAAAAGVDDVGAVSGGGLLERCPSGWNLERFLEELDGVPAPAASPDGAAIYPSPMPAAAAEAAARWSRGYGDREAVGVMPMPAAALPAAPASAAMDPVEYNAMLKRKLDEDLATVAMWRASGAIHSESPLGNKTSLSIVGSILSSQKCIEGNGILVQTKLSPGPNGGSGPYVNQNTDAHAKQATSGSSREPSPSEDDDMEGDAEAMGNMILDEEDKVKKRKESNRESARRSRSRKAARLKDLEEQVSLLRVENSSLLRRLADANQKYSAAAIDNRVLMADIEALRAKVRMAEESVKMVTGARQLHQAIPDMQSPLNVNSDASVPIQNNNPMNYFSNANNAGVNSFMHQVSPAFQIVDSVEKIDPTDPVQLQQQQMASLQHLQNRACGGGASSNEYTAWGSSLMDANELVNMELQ
# Assay: protein-binding microarray (RPBM); PBS, 2% BSA, 51.3 ng/ul salmon testes DNA, 50 uM zinc acetate, 200 nM TF, 25 C, 1 h; high values mean tight binding
# Conditions: protein: recombinant; tags: N-terminal polyhistidine and DsRed monomer fusion (pET32a); chain copies: 2; label: CyDye5-dUTP incorporated in the synthesized complementary strand; 3' TTTTT single-stranded linker to array surface; dsDNA, one strand shown
# How it was run: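 Transcription factors were each fused at the N-terminus to a polyhistidine tag plus DsRed and expressed in E. coli BL21-CodonPlus before Ni–NTA purification. Binding to a double-stranded custom Agilent array was carried out with 200 nM protein at 25 °C for 1 h in PBS, 2% BSA, salmon testes DNA and 50 µM zinc acetate. The binding signal is per-feature fluorescence intensity, in arbitrary units, on an Axon 4000B scanner.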
row,Sequence,binding signal
1,TCACTGCGTGCATGTATGTACGTGGATTGTCCAATTACAACGGAGTCACCTAGTGCAG,3300 fluorescence intensity (a.u.)
2,TTAGCTAGACTACAGCTCTAGTAGAGCTGTAGAGGTAGAGCGGAGTCACCTAGTGCAG,44000 fluorescence intensity (a.u.)
3,TTGATGGCGATCTGCGAGGCCGTGCGGGTCACGGAGCGCGCGGAGTCACCTAGTGCAG,30900 fluorescence intensity (a.u.)
4,CCGTCGCCGGCGGCGGATCGGCCCCACATCACCTCGGCCTCGGAGTCACCTAGTGCAG,3250 fluorescence intensity (a.u.)
5,CGCCCACCTATCTTACCACTGACACATTGGCCCCACCACCCGGAGTCACCTAGTGCAG,4120 fluorescence intensity (a.u.)
6,CAAACAAGGACCGTAGACACTCTAACCAACCCCAATAACACGGAGTCACCTAGTGCAG,31300 fluorescence intensity (a.u.)
7,AGGACACGTAGCATTTCCTCCTCAAGCAAGAGGAGCAGTACGGAGTCACCTAGTGCAG,4000 fluorescence intensity (a.u.)
8,GCATGCATTGCCTCTTGCTCGCCTACGTGGTAATGAAAACCGGAGTCACCTAGTGCAG,6560 fluorescence intensity (a.u.)
9,GCAGAGTTCAGAATTTGTTCAGTTTAGGTGCTTCTGTAATCGGAGTCACCTAGTGCAG,55600 fluorescence intensity (a.u.)
10,CGCCACCGTCACCGACCGCGCGCGCACGCACGCACACTCCCGGAGTCACCTAGTGCAG,3390 fluorescence intensity (a.u.)
11,ACCGGGTCGCGCGCGTCGTTGAAACGTCACACCTAGCTAACGGAGTCACCTAGTGCAG,4280 fluorescence intensity (a.u.)
12,CCAGTAATCCTCCTCCTGCTGCCTCAGCTCCTCTTCTGTACGGAGTCACCTAGTGCAG,50800 fluorescence intensity (a.u.)
13,CTTCGCTCTCTTTTCCATTGCAGAGCCCTCACGCTTCCGCCGGAGTCACCTAGTGCAG,3570 fluorescence intensity (a.u.)
14,CCCTGCTCTGCCACGCCCGCCACCGTCTGCCGGCCTCTACCGGAGTCACCTAGTGCAG,4730 fluorescence intensity (a.u.)
15,TATCCAAAATTTCATCCAACTCTTGTGGGAGAAACGGACACGGAGTCACCTAGTGCAG,39500 fluorescence intensity (a.u.)
16,GGGTTCGATTCCCCGCACCTCCAATATAAAACGTTTTCTTCGGAGTCACCTAGTGCAG,3420 fluorescence intensity (a.u.)
17,TCCAGTTTCGCGTAGCTGCGTGACAGTTCAATTGAACTCTCGGAGTCACCTAGTGCAG,3200 fluorescence intensity (a.u.)
18,TGTGATTGTATTGGTTACTAGAGTAGTATTTAGTAGAGATCGGAGTCACCTAGTGCAG,42200 fluorescence intensity (a.u.)
19,TGTTCCACTGTTGTGTGTGTGGCATTCTTGTACTGCATTTCGGAGTCACCTAGTGCAG,3360 fluorescence intensity (a.u.)
20,AATATACAACACTATATTATTAATGCAGTCCAATCGATATCGGAGTCACCTAGTGCAG,37000 fluorescence intensity (a.u.)
21,TTATATACTCCCTCTTTCCACGTAAGTTACATTTATTACTCGGAGTCACCTAGTGCAG,7340 fluorescence intensity (a.u.)
22,TGCAAGCAGCAAGCGTGTCACTACGTTTACATGACATGCACGGAGTCACCTAGTGCAG,47600 fluorescence intensity (a.u.)

row,Sequence,binding signal
1,TCCACCACACGTGTCTATATCGCTTCCTTCCATTCCATCACGGAGTCACCTAGTGCAG,7170 fluorescence intensity (a.u.)
2,TGTTTATTGGCTTTGTCATATGATAAATGAATTAATTGTTCGGAGTCACCTAGTGCAG,30500 fluorescence intensity (a.u.)
3,AACACGAAAATGAAAGGGAGGGGCTTTCCTTAGCGATTAACGGAGTCACCTAGTGCAG,3830 fluorescence intensity (a.u.)
4,ACAGGGGCAGGGGTCATGTGGTGGAGGTAATCAATTAATCCGGAGTCACCTAGTGCAG,3660 fluorescence intensity (a.u.)
5,GTGAGACTGGCGAGGCCCTTCTTGCGTGGCGCTGCAAGCTCGGAGTCACCTAGTGCAG,7600 fluorescence intensity (a.u.)
6,TTGACCGCTTGACGCGGAGCTCCCCGCCGGCCTCCTCCCCCGGAGTCACCTAGTGCAG,4540 fluorescence intensity (a.u.)
7,ACCAAATTTTAGCAATACCAAAATTTTGGCATAGTTGCCACGGAGTCACCTAGTGCAG,7010 fluorescence intensity (a.u.)
8,CTCCTCCGCCGCCGCCGCTCCCAGCCTGCACGCCGGCCGCCGGAGTCACCTAGTGCAG,26200 fluorescence intensity (a.u.)
9,GTGAGAACTGAGAGGAGCGTCGGAAGAAGACCGGAAGAAGCGGAGTCACCTAGTGCAG,4580 fluorescence intensity (a.u.)
10,TGGTCACTGCAGCAGGTTCAGGACAAAGCAACCTGTTTCTCGGAGTCACCTAGTGCAG,3600 fluorescence intensity (a.u.)
11,ACCAACGAACGGACGCTGTCATGTCACCTCTCTTAATCTTCGGAGTCACCTAGTGCAG,3740 fluorescence intensity (a.u.)
12,GGGTGATTGAATCCTTGTCATCTAGTGTAAGGCATCTTTCCGGAGTCACCTAGTGCAG,4510 fluorescence intensity (a.u.)
13,GGGATGTCACACCGTCGAAGGCGTCCAGCTGTCAACATATCGGAGTCACCTAGTGCAG,4720 fluorescence intensity (a.u.)
14,AAACTAGCCACGTTGGCGCCACGTCAGCCAAAACCGCCTTCGGAGTCACCTAGTGCAG,33700 fluorescence intensity (a.u.)
15,GTTCCACATGTCATCCTCTCCCTTTCTTCTTCCTCCCCTCCGGAGTCACCTAGTGCAG,3930 fluorescence intensity (a.u.)
16,GGATGATGTGACTTAATAACAGAAGAGAGAAATAATATTACGGAGTCACCTAGTGCAG,40600 fluorescence intensity (a.u.)
17,CGACCTGAGGTTGGCGGTCGGCATGACGTCACGGGTGGGACGGAGTCACCTAGTGCAG,24200 fluorescence intensity (a.u.)
18,TTTTAAGGGGCAAATCTTACCAACTTTTACTAGCGTGTCACGGAGTCACCTAGTGCAG,3680 fluorescence intensity (a.u.)
19,AAATCCTTGTCTTCCCACGCTGACGCTGCTGTGTCCAGGTCGGAGTCACCTAGTGCAG,4530 fluorescence intensity (a.u.)
20,CTGACAGCTTTTAGTTCACAAATATCAGTAAGATTTCCCTCGGAGTCACCTAGTGCAG,43200 fluorescence intensity (a.u.)
21,GATTCGAGATTCAGGTAGGTTGTATAGTTCACGGGAGCAACGGAGTCACCTAGTGCAG,64500 fluorescence intensity (a.u.)

# Reference: article PMC7819943, “Rice protein-binding microarrays: a tool to detect cis-acting elements near promoter regions in rice”
